Results on 7 compounds are retold here after PubChem BioAssay (Tox21).

Records with an inconclusive call do not appear. Active and inactive are the calls of the source. Unless noted, calls come from the whole dose curve; as a rule, active = well fitted curve in the direction sought with a large enough effect in the repeat runs; inconclusive = weak or mixed curves; inactive = no such curve, though single readings can be large; an effect the other way counts as inactive or inconclusive.

Experiment [1] is described as follows: qHTS assay to identify aromatase inhibitors - cell viability counter screen (AID 743084).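 Note: cells stimulated with testosterone during compound exposure; nearly all actives have a fitted effect of over 55% in size.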 Note: potency is the fitted concentration of half-maximal effect.
In experiment [2] the target is Aryl hydrocarbon receptor (Homo sapiens) (UniProt P35869). In words: qHTS assay to identify small molecule that activate the aryl hydrocarbon receptor (AhR) signaling pathway (AID 743085).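 Note: HG2L7.5c1 human HepG2 liver cells with stably integrated DRE-driven firefly reporter; series mostly up to about 70 µM; nearly all actives have a fitted effect of over 15% in size.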 In a few lines: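 Luminescence (ONE-Glo) from a dioxin-responsive-element luciferase reporter in HG2L7.5c1 HepG2 cells after 24 hr compound exposure at 37C; viability measured by CellTiter-Fluor fluorescence beforehand.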
Background: Quantitative high-throughput screening tests each substance at several concentrations.

A short description of experiment [3]: qHTS assay to identify small molecule antagonists of the peroxisome proliferator-activated receptor gamma (PPARg) signaling pathway - cell viability counter screen (AID 743194). Note: nearly all actives have a fitted effect of over 55% in size. Note: potency is the fitted concentration of half-maximal effect. An outline of the steps: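 Cytotoxicity counter screen in PPARg-bla HEK293H cells, same wells as reporter assay. Compounds plus 50 nM rosiglitazone (final) for 17 h at 37 C, then viability read by CellTiter-Glo luminescence.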

Experiment [4] in a line: qHTS assay for small molecule agonists of the antioxidant response element (ARE) signaling pathway - cell viability counter screen (AID 743203; calls by dose curve; note: nearly all actives have a fitted effect of over 55% in size; note: potency is the fitted concentration of half-maximal effect). An outline of the steps:
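Measured in the same wells as the beta-lactamase ARE reporter, this read-out is CellTiter-Glo luminescence from HepG2 ARE-bla cells given compounds for 16 hrs.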

A short description of experiment [5]: qHTS assay for small molecule activators of the heat shock response signaling pathway - cell viability counter screen (AID 743209). Note: nearly all actives have a fitted effect of over 50% in size. Note: potency is the fitted concentration of half-maximal effect. In a few lines: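 Same-well multiplex: after 2.5 h room-temperature incubation with LiveBLAzer B/G substrate and fluorescence reading, CellTiter-Glo reagent was added to HSE-bla HeLa cells that had received compound for 5 h at 37 C; luminescence read after 30 min.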

A short description of experiment [6]: qHTS assay to identify small molecule agonists of the peroxisome proliferator-activated receptor delta (PPARd) signaling pathway - cell viability counter screen (AID 743211). Note: nearly all actives have a fitted effect of over 55% in size. Note: potency is the fitted concentration of half-maximal effect. An outline of the steps:
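Viability was measured as CellTiter-Glo luminescence (30 min, room temperature) in the same wells as the beta-lactamase readout. GeneBLAzer PPARd UAS-bla HEK293H cells received compound after 5 h plating and were incubated 17 h at 37 C.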

The nature of experiment [7]: qHTS assay to identify small molecule antagonists of the peroxisome proliferator-activated receptor delta (PPARd) signaling pathway - cell viability counter screen (AID 743213). Note: nearly all actives have a fitted effect of over 50% in size. Note: potency is the fitted concentration of half-maximal effect. In a few lines:
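Agonist-stimulated (L165041, 300 nM final) HEK293H PPARd UAS-bla cells are exposed to compounds for 17 h at 37 C, and ATP-based luminescence (CellTiter-Glo) from the same wells reports cytotoxicity.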

In experiment [8] the target is Vitamin D3 receptor (Homo sapiens) (UniProt P11473). The experiment in a line: qHTS assay to identify small molecule agonists of the vitamin D receptor (VDR) signaling pathway (AID 743222; calls by dose curve). In a few lines:
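Following 4 h attachment at 37C, VDR-bla cells (2,000 per well) received DMSO-dissolved compounds or controls. After 16 h incubation, LiveBLAzer B/G FRET substrate was added and fluorescence read 2 h later at room temperature.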

Experiment [9] concerns the target Peroxisome proliferator-activated receptor gamma (Homo sapiens) (UniProt P37231). The experiment in a line: qHTS assay to identify small molecule agonists of the peroxisome proliferator-activated receptor gamma (PPARg) signaling pathway (AID 743094; active = well fitted activation curve with a large enough effect in the signal ratio in the repeat runs, not every such curve was filed as active; the % refers to the signal ratio). An outline of the steps:
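Cell-based bla reporter, HEK293H background, PPARg-driven UAS. Pre-incubation 5 h, 37C, 5% CO2. Compound 17 h, 37C. Substrate 1 h RT; fluorescence.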

The target is the same in experiment [10]. The experiment in a line: qHTS assay to identify small molecule antagonists of the peroxisome proliferator-activated receptor gamma (PPARg) signaling pathway (AID 743191; calls by dose curve; note: series mostly up to about 63 µM; nearly all actives have a fitted effect of over 30% in size). In a few lines: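 GeneBLAzer PPARg UAS-bla HEK293H cells, 5 h post-plating, exposed to compounds 17 h at 37C. LiveBLAzer B/G FRET substrate added for 1 h at room temperature; beta-lactamase reporter read by fluorescence intensity.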

Experiment [11] in a line: qHTS assay for small molecule activators of the heat shock response signaling pathway (AID 743210; active = well fitted activation curve with a large enough effect in the signal ratio in the repeat runs, with a control signal flat, not every such curve was filed as active; the % refers to the signal ratio;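 note: HeLa cells with beta-lactamase reporter driven by heat shock elements; series mostly up to about 63 µM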). An outline of the steps:
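Following overnight attachment, HSE-bla HeLa cells received test compounds for 5 h at 37 C; beta-lactamase activity was then detected via FRET substrate fluorescence.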

Experiment [12] addresses Peroxisome proliferator-activated receptor delta (Homo sapiens) (UniProt Q03181). The experiment in a line: qHTS assay to identify small molecule agonists of the peroxisome proliferator-activated receptor delta (PPARd) signaling pathway (AID 743212; calls by dose curve). An outline of the steps: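 Tox21 library screened in GeneBLAzer PPARd UAS-bla HEK293H cells. After compound treatment at 37 C, a FRET-based beta-lactamase substrate was applied for 2 h and fluorescence recorded.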

Experiment [13] has the same target. The experiment in a line: qHTS assay to identify small molecule antagonists of the peroxisome proliferator-activated receptor delta (PPARd) signaling pathway (AID 743215; active = well fitted inhibition curve with a large enough effect in the signal ratio in the repeat runs, not every such curve was filed as active; the % refers to the signal ratio; note: series mostly up to about 62 µM). An outline of the steps: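 Fluorescence from cleaved LiveBLAzer B/G FRET substrate (2 h, room temperature) reports PPARd-driven beta-lactamase in HEK293H UAS-bla cells. Cells had been treated 17 h at 37 C with compound plus 300 nM final L165041.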

Experiment [14] in a line: qHTS assay to identify small molecule agonists of the farnesoid-X-receptor (FXR) signaling pathway - cell viability counter screen (AID 743218). Note: nearly all actives have a fitted effect of over 45% in size. Note: potency is the fitted concentration of half-maximal effect. In a few lines: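 Readout: CellTiter-Glo luminescence, 30 min RT, multiplexed after the FXR-bla FRET reading. HEK 293T FXR-UAS-bla cells received compound 5 h post-plating and were incubated 16 h at 37 C.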
Experiment [15] in a line: qHTS assay to identify small molecule antagonists of the farnesoid-X-receptor (FXR) signaling pathway - cell viability counter screen (AID 743221; active = well fitted cell-killing curve with a large enough effect in the repeat runs, not every such curve was filed as active; note: nearly all actives have a fitted effect of over 50% in size; note: potency is the fitted concentration of half-maximal effect). In a few lines:
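Cytotoxicity counter screen run in the FXR-bla reporter wells: HEK 293T cells exposed to compound with 50 uM (final) chenodeoxycholic acid for 16 h, 37 C, then viability measured by CellTiter-Glo luminescence after 30 min, room temperature.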

Experiment [16] can be described thus: qHTS assay to identify small molecule that activate the aryl hydrocarbon receptor (AhR) signaling pathway - cell viability counter screen (AID 743086). Note: nearly all actives have a fitted effect of over 45% in size. Note: potency is the fitted concentration of half-maximal effect. In a few lines:
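HepG2-AhR-luc (HG2L7.5c1) cells, 4000/well, treated 24 h at 37 C with compound; viability measured as CellTiter-Fluor fluorescence after 30 min in the same wells as the luciferase read.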

Experiment [17] addresses Bile acid receptor (Homo sapiens) (UniProt Q96RI1). The experiment in a line: qHTS assay to identify small molecule antagonists of the farnesoid-X-receptor (FXR) signaling pathway (AID 743217; active = well fitted inhibition curve with a large enough effect in the signal ratio in the repeat runs, not every such curve was filed as active; the % refers to the signal ratio). In a few lines: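 FRET fluorescence after 2 h room-temperature LiveBLAzer loading gives the readout. Prior step: FXR-bla HEK 293T cells, seeded and incubated 5 h, received test compounds plus 50 uM final CDCA for 16 h at 37 °C.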

Experiment [18] can be described thus: qHTS assay for small molecule agonists of the antioxidant response element (ARE) signaling pathway (AID 743202; active = well fitted activation curve with a large enough effect in the signal ratio in the repeat runs, not every such curve was filed as active; the % refers to the signal ratio). An outline of the steps:
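HepG2 ARE-bla cells; 16 h treatment at 37 C; FRET-based beta-lactamase fluorescence read after 2 h substrate incubation at room temperature.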

Experiment [19] has as its target Bile acid receptor (Homo sapiens) (UniProt Q96RI1). The experiment in a line: qHTS assay to identify small molecule agonists of the farnesoid-X-receptor (FXR) signaling pathway (AID 743220; active = well fitted activation curve with a large enough effect in the signal ratio in the repeat runs, not every such curve was filed as active; the % refers to the signal ratio). An outline of the steps: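 FXR-UAS-bla HEK 293T cells carrying a UAS-driven beta-lactamase reporter were plated for 5 h at 37C/5% CO2, then exposed to DMSO-dissolved Tox21 10K compounds for 16 h at 37C. A LiveBLAzer B/G FRET substrate was loaded for 2 h at room temperature before fluorescence reading.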

Peroxisome proliferator-activated receptor delta (Homo sapiens), sequence (Q03181 whole entry, looked up): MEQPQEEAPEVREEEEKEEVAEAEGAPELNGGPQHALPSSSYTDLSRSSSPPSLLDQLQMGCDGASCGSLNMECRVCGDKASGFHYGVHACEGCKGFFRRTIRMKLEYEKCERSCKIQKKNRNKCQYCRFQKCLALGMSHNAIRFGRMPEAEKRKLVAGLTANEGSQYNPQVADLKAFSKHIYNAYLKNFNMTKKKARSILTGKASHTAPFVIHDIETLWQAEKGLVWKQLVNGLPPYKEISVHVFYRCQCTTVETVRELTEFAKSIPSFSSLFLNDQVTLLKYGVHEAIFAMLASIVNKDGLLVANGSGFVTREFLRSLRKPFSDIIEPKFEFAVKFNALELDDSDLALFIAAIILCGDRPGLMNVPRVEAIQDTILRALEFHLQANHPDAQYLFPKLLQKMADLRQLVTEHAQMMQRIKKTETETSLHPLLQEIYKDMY
Peroxisome proliferator-activated receptor gamma (Homo sapiens), sequence (P37231 whole entry, looked up): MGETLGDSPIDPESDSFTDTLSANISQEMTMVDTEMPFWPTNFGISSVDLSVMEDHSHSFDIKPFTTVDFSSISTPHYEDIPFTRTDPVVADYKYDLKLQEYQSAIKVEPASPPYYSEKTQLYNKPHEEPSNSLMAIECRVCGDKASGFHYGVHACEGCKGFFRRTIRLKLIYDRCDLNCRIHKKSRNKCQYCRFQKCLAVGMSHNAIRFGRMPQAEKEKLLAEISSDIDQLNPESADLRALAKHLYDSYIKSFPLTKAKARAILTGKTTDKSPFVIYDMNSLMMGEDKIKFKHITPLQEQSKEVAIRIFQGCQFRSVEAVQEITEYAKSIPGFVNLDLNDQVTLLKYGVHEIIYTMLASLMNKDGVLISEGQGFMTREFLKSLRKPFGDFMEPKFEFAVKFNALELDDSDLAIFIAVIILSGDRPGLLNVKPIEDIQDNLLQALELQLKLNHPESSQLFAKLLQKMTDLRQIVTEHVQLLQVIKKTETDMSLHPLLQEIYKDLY
Bile acid receptor (Homo sapiens), sequence (Q96RI1 whole entry, looked up): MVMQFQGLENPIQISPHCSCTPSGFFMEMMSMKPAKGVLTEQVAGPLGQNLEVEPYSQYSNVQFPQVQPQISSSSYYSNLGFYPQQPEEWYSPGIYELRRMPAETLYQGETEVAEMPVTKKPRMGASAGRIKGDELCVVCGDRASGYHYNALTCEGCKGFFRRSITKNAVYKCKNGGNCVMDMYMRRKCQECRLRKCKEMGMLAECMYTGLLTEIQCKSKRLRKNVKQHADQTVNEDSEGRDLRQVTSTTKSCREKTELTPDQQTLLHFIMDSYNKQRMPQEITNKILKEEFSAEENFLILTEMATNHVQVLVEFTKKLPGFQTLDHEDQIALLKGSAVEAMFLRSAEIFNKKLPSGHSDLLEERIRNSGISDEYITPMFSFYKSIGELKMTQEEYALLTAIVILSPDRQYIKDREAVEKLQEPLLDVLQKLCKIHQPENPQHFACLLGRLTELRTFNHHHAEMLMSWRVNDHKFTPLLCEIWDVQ
Vitamin D3 receptor (Homo sapiens), sequence (P11473 whole entry, looked up): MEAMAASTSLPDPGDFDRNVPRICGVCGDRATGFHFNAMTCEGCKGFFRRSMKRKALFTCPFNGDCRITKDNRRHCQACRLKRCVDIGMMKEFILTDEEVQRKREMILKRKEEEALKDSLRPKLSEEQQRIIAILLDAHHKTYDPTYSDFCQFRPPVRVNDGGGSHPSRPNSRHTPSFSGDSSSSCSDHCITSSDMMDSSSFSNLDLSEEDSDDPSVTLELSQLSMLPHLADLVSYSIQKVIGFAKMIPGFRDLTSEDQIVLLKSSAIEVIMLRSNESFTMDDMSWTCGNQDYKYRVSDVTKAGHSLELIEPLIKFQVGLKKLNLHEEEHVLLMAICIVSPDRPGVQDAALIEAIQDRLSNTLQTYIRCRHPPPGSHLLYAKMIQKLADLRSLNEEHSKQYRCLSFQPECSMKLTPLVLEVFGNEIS
Aryl hydrocarbon receptor (Homo sapiens), sequence (P35869 whole entry, looked up): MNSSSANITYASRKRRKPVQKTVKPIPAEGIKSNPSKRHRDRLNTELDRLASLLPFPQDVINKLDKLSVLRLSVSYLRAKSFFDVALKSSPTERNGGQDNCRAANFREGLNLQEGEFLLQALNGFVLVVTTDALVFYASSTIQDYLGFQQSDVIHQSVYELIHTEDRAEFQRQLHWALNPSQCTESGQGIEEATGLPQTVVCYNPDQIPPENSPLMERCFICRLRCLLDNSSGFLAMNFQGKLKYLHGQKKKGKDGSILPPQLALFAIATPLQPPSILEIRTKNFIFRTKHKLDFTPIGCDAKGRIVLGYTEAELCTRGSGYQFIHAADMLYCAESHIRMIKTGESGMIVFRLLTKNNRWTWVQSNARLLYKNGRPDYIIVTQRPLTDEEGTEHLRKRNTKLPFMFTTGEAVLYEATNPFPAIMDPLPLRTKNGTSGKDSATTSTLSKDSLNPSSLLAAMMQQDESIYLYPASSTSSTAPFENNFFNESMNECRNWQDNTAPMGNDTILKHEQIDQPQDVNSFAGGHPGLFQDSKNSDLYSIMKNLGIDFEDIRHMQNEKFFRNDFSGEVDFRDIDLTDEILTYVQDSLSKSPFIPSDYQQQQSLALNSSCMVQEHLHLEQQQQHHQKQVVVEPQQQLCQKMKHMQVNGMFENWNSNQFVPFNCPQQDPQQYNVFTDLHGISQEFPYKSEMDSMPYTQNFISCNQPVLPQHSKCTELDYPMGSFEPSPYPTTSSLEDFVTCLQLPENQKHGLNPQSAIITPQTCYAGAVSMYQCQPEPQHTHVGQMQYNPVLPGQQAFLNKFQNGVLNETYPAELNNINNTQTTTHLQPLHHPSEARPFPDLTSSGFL

Regarding `O=C1C=CC(=O)N1`, the Potency was 9.95 µM (active) in experiment [1]; 25.2 µM (active) in experiment [3]; 62.8 µM (active) in experiment [4]; 20 µM (active) in experiment [5]; 40 µM (active) in experiment [6]; 44.8 µM (active) in experiment [7]. Further, the Potency result in experiment [2] and in experiment [8] was “inactive” in each case.
As to `CNCc1cc(F)ccc1Oc1ccc(Cl)c(Cl)c1`, the Potency result in experiment [1], in experiment [2], in experiment [9], in experiment [10], in experiment [3] and in experiment [5] was “inactive” throughout. For the same compound, the Potency entry in experiment [11], in experiment [12], in [13], in [15] and in experiment [8] was “inactive” throughout. Also, the results for the Potency in experiment [4] and in experiment [14] were 61.1 µM (active) and 49 µM (active), respectively.
Take `N=C1C=CC(=C(c2ccc(N)cc2)c2ccc(N)cc2)C=C1`: the Potency in experiment [1] was 8.63 µM (active); in experiment [16], 17.2 µM (active); in experiment [3] it was 6.92 µM (active); in [4] it was 61.1 µM (active); in experiment [5], 30.9 µM (active). In addition, the Potency result in experiment [9], in [12] and in experiment [15] was “inactive” in each case.
With `CCN(CC)CCNC(=O)c1c(C)[nH]c(/C=C2\C(=O)Nc3ccc(F)cc32)c1C`, the Potency was 26.6 µM (active) in [1]; 11.9 µM (active) in experiment [16]; 16.8 µM (active) in [3]; 29.8 µM (active) in experiment [4]; 23.7 µM (active) in [6]; 4.73 µM (active) in [7]. The results for the Potency in [14] and in experiment [15] were 13.3 µM (active) and 21.1 µM (active), respectively. In experiment [11], the Potency entry is “inactive”.
In the case of `CN(C)c1ccc(SC#N)cc1`, the Potency result in [1], in experiment [16], in experiment [9], in [4], in experiment [5] and in experiment [6] was “inactive” in each case. For the same compound, the Potency result in experiment [7], in experiment [17], in experiment [14], in experiment [15] and in [8] was “inactive” each time.
On to `Nc1ccc2cc(S(=O)(=O)O)cc(O)c2c1N=Nc1ccccc1C(F)(F)F`, for which, in experiment [1], the Potency is 17.2 µM (active). The Potency entry in experiment [9], in experiment [10], in experiment [3], in [18], in experiment [4] and in [5] was “inactive” in each case. Moreover, the Potency result in experiment [11], in experiment [12], in [7], in experiment [13], in experiment [17] and in experiment [14] was “inactive” throughout. The Potency entry in experiment [19], in [15] and in experiment [8] was “inactive” in each case.
With `CC(C)(C)c1ccc(C(=O)CCCN2CCC(OC(c3ccccc3)c3ccccc3)CC2)cc1`, the Potency result in experiment [1], in experiment [16] and in [19] was “inactive” each time. In addition, the Potency in [4] was 29.8 µM (active); in [5], 29.8 µM (active); in experiment [7], 16.8 µM (active); in experiment [14], 26.6 µM (active).
